Several values for one entry are separate records, joined by “and”; a condition that tells them apart may be missing. Equal entries are not always repeated. Inconclusive results are not listed. A call without a number means that no potency is given here. Activity calls are given as the source filed them. Calls come from the whole dose curve; as a rule, active = well fitted cell-killing curve with a large enough effect in the repeat runs; inconclusive = weak or mixed curves, or effect the other way; inactive = flat fitted curve, though single readings scatter.
Potency is the fitted concentration of half-maximal effect.

The nature of this assay: qHTS assay to identify small molecule that activate the aryl hydrocarbon receptor (AhR) signaling pathway - cell viability counter screen (AID 743086). Note: nearly all actives have a fitted effect of over 45% in size. Conditions: HepG2-AhR-luc viability, CellTiter-Fluor, 24 h; series mostly up to 70.3 µM. From the text:
U.S. Tox21 Program National Center for Advancing Translational Sciences [NCATS] NIH Chemical Genomics Center [NCGC] U.S. Environmental Protection Agency [EPA] National Institutes of Environmental Health Sciences [NIEHS] National Toxicology Program [NTP] U.S. Food and Drug Administration [FDA] Tox21 Assay overview: The Aryl hydrocarbon Receptor (AhR), a member of the family of basic helix-loop-helix transcription factors, is crucial to adaptive responses to environmental changes. AhR mediates cellular responses to environmental pollutants such as aromatic hydrocarbons through induction of phase I and II enzymes but also interacts with other nuclear receptor signaling pathways A cell based HepG2-AhR-luc assay (HG2L7.5c1 cell line, developed by Dr. Michael S. Denison, University of California at Davis) was used to assess the activation of AhR. HepG2 (human hepatocellular carcinoma) cells were stably transfected with an Ah receptor-responsive firefly luciferase reporter gene plasmid containing 20 dioxin responsive elements and luciferase reporter gene. Increased luciferase activity can be used to identify the compounds that induce AhR activation. The cytotoxicity of the compounds screened against the HepG2-AhR-luc cell line was tested in parallel by measuring the cell viability using CellTiter-Fluor assay in the same wells.
Tox21 Assay Protocol Summary: 4000 cells in 5 uL/well were dispensed into white wall/solid bottom 1536-well plates using a Multidrop Combi (Thermo Fisher Scientific Inc., Waltham, MA) dispenser. After the assay plates were incubated at 37C for 5 h, 23 nL of compound or DMSO vehicle was transferred to the assay plates by a pintool station (Kalypsys, San Diego, CA). The plates were incubated at 37C for 24 hr. For cell viability measurement, 1 ul/well of CellTiter-Fluor reagent (Promega, Madison, WI) was added into the assay plates using a Flying Reagent Dispenser (FRD) (Aurora Discovery, CA),and then the assay plates were incubated at 37C for 30 min. The fluorescence intensity in the plates was measured using a ViewLux plate reader (PerkinElmer, Shelton, CT), followed by the addition of 4 uL of ONE-Glo Luciferase Assay reagent (Promega) using an FRD (Aurora Discovery). After the assay plates were incubated at room temperature for 30 min, luminescence intensity was measured using a ViewLux plate reader (Perkin Elmer).
On the technique in general: In qHTS, concentration-response curves come from the screen itself.
Turning to `CCC[C@@]1(CCc2ccccc2)CC(O)=C([C@H](CC)c2cccc(NS(=O)(=O)c3ccc(C(F)(F)F)cn3)c2)C(=O)O1`, the Potency result is “inactive”.
The entry for `CCCC(CCC)C(N)=O` is “inactive”.
The value for `CC(=O)[C@]1(O)Cc2c(O)c3c(c(O)c2[C@@H](O[C@H]2C[C@H](N)[C@H](O)[C@H](C)O2)C1)C(=O)c1c(O)cccc1C3=O` was 4.73 µM (active) and 13.3 µM (active).
The value for `CCCCCCCCCCCC(=O)OC[C@@H](O)C1OC[C@H](O)[C@H]1O` (stereo not given in full) was “inactive”.
With `CCCCC/C=C\CCC(=O)N[C@H]1[C@H](Oc2c3cc4cc2Oc2ccc(cc2Cl)[C@@H](O[C@@H]2O[C@H](CO)[C@@H](O)[C@H](O)[C@H]2NC(C)=O)[C@@H]2NC(=O)[C@H](NC(=O)[C@@H]4NC(=O)[C@H]4NC(=O)[C@@H](Cc5ccc(c(Cl)c5)O3)NC(=O)[C@H](N)c3ccc(O)c(c3)Oc3cc(O)cc4c3)c3ccc(O)c(c3)-c3c(O[C@H]4O[C@H](CO)[C@@H](O)[C@H](O)[C@@H]4O)cc(O)cc3[C@@H](C(=O)O)NC2=O)O[C@H](CO)[C@@H](O)[C@@H]1O`, the Potency result was “inactive”.
In the case of `CC(=C\c1ccccc1)/C=C1/SC(=S)N(CC(=O)O)C1=O`, the Potency result is “inactive”.
Turning to `COc1ccc2c(=O)c(C)c(-c3ccccc3)oc2c1CN(C)C`, the Potency result was “inactive”.
The entry for `CCN1C(=O)NC(c2ccccc2)C1=O` (stereo not given) is “inactive”.
The value for `CCC(=O)NS(=O)(=O)c1ccc(-c2c(-c3ccccc3)noc2C)cc1` was “inactive”.
The value for `CCC(=O)OCC(=O)[C@@]1(OC(=O)CC)[C@@H](C)C[C@H]2[C@@H]3CCC4=CC(=O)C=C[C@]4(C)[C@@]3(F)[C@@H](O)C[C@@]21C` was “inactive”; that for `CCCC(=O)Nc1ncnc2c1ncn2[C@@H]1O[C@@H]2COP(=O)(O)O[C@H]2[C@H]1OC(=O)CCC` was “inactive”; that for `COc1cc([C@@H]2c3cc4c(cc3C(O[C@@H]3O[C@@H]5CO[C@@H](C)O[C@H]5[C@H](O)[C@H]3O)C3COC(=O)[C@@H]32)OCO4)cc(OC)c1OP(=O)(O)O` (stereo not given in full) was “inactive”.
Regarding `CCN(CC)CCOCCOC(=O)C(CC)(CC)c1ccccc1`, the Potency result is “inactive”.
On to `CCCCCCCCCCCC(=O)N(CCO)CCO`, for which the Potency entry was “inactive”.
For the molecule `CC[C@H](C)[C@@H]1NC(=O)[C@H](Cc2ccc(O)cc2)NC(=O)[C@@H](N)CSSC[C@@H](C(=O)N2CCC[C@H]2C(=O)N[C@@H](CC(C)C)C(=O)NCC(N)=O)NC(=O)[C@H](CC(N)=O)NC(=O)[C@H](CCC(N)=O)NC1=O`, the Potency entry was “inactive”.
The value for `CC(C)C(=O)OCC(=O)[C@@]12O[C@H](C3CCCCC3)O[C@@H]1C[C@H]1[C@@H]3CCC4=CC(=O)C=C[C@]4(C)[C@H]3[C@@H](O)C[C@@]12C` was “inactive”.
With `CC(C)(C)CC(C)(C)c1cc(Cc2cc(C(C)(C)CC(C)(C)C)cc(-n3nc4ccccc4n3)c2O)c(O)c(-n2nc3ccccc3n2)c1`, the Potency entry was “inactive”.
With `Cc1cc(-n2c(=O)[nH]c(=O)n(C)c2=O)ccc1Oc1ccc(S(=O)(=O)C(F)(F)F)cc1`, the Potency entry was “inactive”.
`CC(C)(C)NC[C@H](O)COc1ccccc1C1CCCC1`: the Potency entry was “inactive”.
`CC(=O)Nc1ccc(OC(=O)c2ccccc2O)cc1`: the Potency entry is “inactive”.
In the case of `CCCCc1cc2c(=O)c(C(=O)OC)c[nH]c2cc1OCc1ccccc1`, the Potency entry was “inactive”.
Turning to `CCCC(=O)O[C@]1(C(=O)COC(C)=O)CC[C@H]2[C@@H]3C[C@H](F)C4=CC(=O)C=C[C@]4(C)[C@@]3(F)[C@@H](O)C[C@@]21C`, the Potency entry is “inactive”.
The value for `CC(=O)N(CC(C)C(=O)O)c1c(I)cc(I)c(N)c1I` (stereo not given) was “inactive”; that for `Cc1cc(O)c2c(c1)O[C@@]1(C)CC[C@H]3C(C)(C)CCCC34CO[C@@H]2[C@H]41` (stereo not given in full) was “inactive”.
The entry for `O=C(O)[C@H]1/C(=C/CO)O[C@@H]2CC(=O)N21` is “inactive”; for `O=C(O)C1=C(CSc2nnnn2CS(=O)(=O)O)CS[C@@H]2[C@H](NC(=O)[C@H](O)c3ccccc3)C(=O)N12` it is “inactive”; for `O=P(O)(O)OC[C@H]1O[C@](O)(COP(=O)(O)O)[C@@H](O)[C@@H]1O` it is “inactive”.
The entry for `CCCC1C(=O)N2C(N(C)C)=Nc3ccc(C)cc3N2C1=O` (stereo not given) is “inactive”; for `CC(=O)O[C@]1(C(C)=O)CC[C@H]2[C@@H]3CCC4=CC(=O)CC[C@]4(C)[C@@]3(F)[C@@H](O)C[C@@]21C` it is “inactive”; for `CNCC(O)c1ccc(OC(=O)C(C)(C)C)c(OC(=O)C(C)(C)C)c1` (stereo not given) it is “inactive”.
On to `CCOC(=O)O[C@]1(C(=O)COC(=O)CC)CC[C@H]2[C@@H]3CCC4=CC(=O)C=C[C@]4(C)[C@H]3[C@@H](O)C[C@@]21C`, for which the Potency result was “inactive”.
In the case of `CC[C@H](CC[C@@H](C)[C@H]1CC[C@H]2[C@@H]3CC=C4C[C@@H](O)CC[C@]4(C)[C@H]3CC[C@]12C)C(C)C`, the Potency entry is “inactive”.
The entry for `CC[C@H](C)[C@H]1O[C@]2(CC[C@@H]1C)C[C@@H]1C[C@@H](C/C=C(\C)[C@@H](O[C@H]3C[C@H](OC)[C@@H](O[C@H]4C[C@H](OC)[C@@H](O)[C@H](C)O4)[C@H](C)O3)[C@@H](C)/C=C/C=C3\CO[C@@H]4[C@H](O)C(C)=C[C@@H](C(=O)O1)[C@]34O)O2` is “inactive”; for `CC(C)CN(C[C@@H](OP(=O)(O)O)[C@H](Cc1ccccc1)NC(=O)O[C@H]1CCOC1)S(=O)(=O)c1ccc(N)cc1` it is “inactive”.
The entry for `COc1cc(S(C)=O)ccc1-c1nc2ncccc2[nH]1` (stereo not given) is “inactive”; for `O=C(CO)[C@@H](O)[C@H](O)[C@@H](O)C(=O)O` it is “inactive”; for `CCC(C)[C@@H](N)C(=O)O` (stereo not given in full) it is “inactive”.
The value for `NS(=O)(=O)c1cc2c(cc1Cl)NC(Cc1ccccc1)NS2(=O)=O` (stereo not given) was “inactive”; that for `CN(C(=O)CO)c1c(I)c(C(=O)NCC(O)CO)c(I)c(C(=O)NCC(O)CO)c1I` (stereo not given) was “inactive”.
For the molecule `CCC(=O)OCC(=O)[C@@]1(OC(=O)CC)[C@@H](C)C[C@H]2[C@@H]3CCC4=CC(=O)C=C[C@]4(C)[C@@]3(Cl)[C@@H](O)C[C@@]21C`, the Potency entry was “inactive”.

Values taken from PubChem BioAssay (Tox21).
